# KCNQ2 block = inhibitors of rat KCNQ2 potassium channel. O88943. B-score at 10 µM. CHO-K1 KCNQ2, FluxOR thallium flux, 20 min; active compounds read low. AID 2156. 310,000 tested, 1.1% active;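 active = fluorescence ratio B-score at most minus 3 library SDs, with starting brightness B-score within 2 library SDs, cut at about -5.5 in these data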
# Target sequence (O88943 whole entry, looked up): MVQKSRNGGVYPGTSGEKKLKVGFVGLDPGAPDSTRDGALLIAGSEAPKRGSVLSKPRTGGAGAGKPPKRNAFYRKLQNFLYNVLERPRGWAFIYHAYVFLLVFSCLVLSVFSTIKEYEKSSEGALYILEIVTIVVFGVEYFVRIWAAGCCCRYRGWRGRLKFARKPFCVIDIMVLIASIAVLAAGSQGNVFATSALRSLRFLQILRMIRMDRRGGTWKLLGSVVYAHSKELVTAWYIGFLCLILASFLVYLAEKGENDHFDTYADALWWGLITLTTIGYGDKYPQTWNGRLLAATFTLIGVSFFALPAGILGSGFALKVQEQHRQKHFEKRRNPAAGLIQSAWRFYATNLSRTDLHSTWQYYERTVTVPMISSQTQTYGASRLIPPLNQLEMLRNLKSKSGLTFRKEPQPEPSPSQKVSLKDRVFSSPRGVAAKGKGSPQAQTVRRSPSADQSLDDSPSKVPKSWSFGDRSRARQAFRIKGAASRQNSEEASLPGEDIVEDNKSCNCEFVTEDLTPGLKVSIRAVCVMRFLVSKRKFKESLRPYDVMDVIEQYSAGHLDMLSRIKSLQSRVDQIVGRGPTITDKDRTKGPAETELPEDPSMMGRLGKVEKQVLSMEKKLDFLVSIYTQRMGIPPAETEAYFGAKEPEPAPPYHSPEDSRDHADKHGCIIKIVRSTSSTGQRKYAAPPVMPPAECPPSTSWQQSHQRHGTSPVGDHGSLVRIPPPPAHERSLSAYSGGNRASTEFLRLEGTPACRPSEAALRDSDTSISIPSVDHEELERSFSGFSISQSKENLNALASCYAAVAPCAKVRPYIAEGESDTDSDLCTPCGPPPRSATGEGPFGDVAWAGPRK
# KCNQ2 pot = potentiators of rat KCNQ2 potassium channel | CHO-K1 KCNQ2, FluxOR thallium flux fluorescence; active compounds read high | B-score at 10 µM | 310,000 tested, 0.54% active;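 active = fluorescence ratio B-score at least 3 SD of library B-scores, with initial fluorescence B-score within 3 of them, cut at about 5.3 in these data; same plate scores as AID 2156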;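 note: B-score of peak minus minimum over baseline fluorescence ratio after K+ and Tl+ stimulus; positive B-score means potentiation of KCNQ2 with more thallium influx and brighter signal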
# Numbers stand for hits; 0 = inactive; - = no result shown. Rows were chosen to be rich in hits. Some 1.6% of all compounds tested hit in one or more screens of this group.
SMILES,KCNQ2 block,KCNQ2 pot
CCOC(=O)c1cc(C)n(Cc2ccc(OCC)c(OC)c2)c1C,0,-
CCCc1cc(=O)oc2c(C)c(OCC(=O)NC3CCN(Cc4ccccc4)CC3)ccc12,0,-
O=C(CNC(=O)N1CC(=O)Nc2ccccc21)NCCc1ccc(Cl)cc1,0,0
CCN1CCN(S(=O)(=O)c2ccc(Cl)c(C(=O)Nc3ccccc3N3CCCCC3)c2)CC1,-5.6,0
O=c1[nH]c(CSc2ncnc3sc(-c4ccccc4)cc23)nc2ccccc12,0,0
COc1ccc(-c2cc(C(=O)N3CCCCC3)c3ccccc3n2)cc1,0,-
COC(=O)c1ccccc1NC(=O)c1ccccc1N(C)S(=O)(=O)c1ccccc1,0,-
O=C(C1=C[C@@H](C2CC2)C[C@@H](OCCCCO)O1)N1CCN(Cc2ccccc2)CC1,0,-
CC(=O)c1c(C)[nH]c(C(=O)NNC(=O)COc2ccc(Cl)cc2C)c1C,-5.8,0
COc1cccc(CNC(=O)C(=O)NCC(c2ccco2)N2CCOCC2)c1 (configuration not stated),0,0
Cc1ccccc1-c1cnn(-c2cccc([N+](=O)[O-])c2)c1N,0,0
O=C(CN=C1NC(=O)C(c2ccccc2)(c2ccccc2)N1)NCc1ccc(F)cc1,0,-
CC1Cc2ccccc2N1C(=O)CCn1c(=O)sc2ccccc21 (configuration not stated),-6,0
COc1ccc(OC)c(NC(=O)C2CCCC2)c1,0,0
O=S(=O)(c1ccccc1)c1nc(NCc2cccnc2)sc1Cl,0,0
COc1ccccc1Nc1nc(NCCO)c2ccccc2n1,0,0
N#C/C(=C\c1cccnc1)C(=O)Nc1ccc(O)cc1F,0,-
CCN(Cc1ccccc1)C(c1ccccn1)c1nnnn1C(C)(C)CC (configuration not stated),0,-
C[C@@H](C(=O)Nc1ccc2ccccc2c1)[C@H]1C[C@]1(C)[C@H](NC(=O)OCc1ccccc1)c1ccccc1,-5.9,0
CCOC(=O)c1cc(CC)sc1NC(=O)Cc1ccccc1,-5.7,0
CS(=O)(=O)N(CC(=O)N1CCc2ccccc2C1)Cc1ccc(Cl)cc1,-6.04,0
CN(C)S(=O)(=O)c1cccc(NC(=O)c2ccc(COc3ccccc3)cc2)c1,-5.8,0
CCN(CC)CCNc1nc(-c2ccccc2)nnc1C(F)(F)F,0,9
O=C1C(Cl)=C(NCCN2CCCCC2)C(=O)c2ccccc21,-5.8,0
COc1ccc(-n2c(=S)[nH]c3cc(C(=O)N4CCN(c5ccccc5)CC4)ccc3c2=O)c(OC)c1,0,0
SMILES,KCNQ2 block,KCNQ2 pot
O=C(/C=C/c1ccccc1)c1ccc2c(c1)OCO2,0,-
CCOC(=O)N/N=C/C=C/c1ccccc1,0,0
O=c1c2ccc(Cl)cc2[nH]c(=S)n1CCC1=CCCCC1,0,8.7
Cc1c(C(=O)N2CCCCCC2)c(S(=O)(=O)NCc2ccccc2Cl)c(C)n1C,0,-
Cc1ccc(CN2CCC(n3nccc3NC(=O)CCOc3ccccc3)CC2)cc1C,0,-
CSc1nc(-c2ccc(C)cc2)[nH]c1S(=O)(=O)c1ccccc1,0,-
Cc1ccccc1/C(N)=N/OC(=O)N1c2ccccc2Sc2ccccc21,-5.8,0
CC(=O)c1sc(N/N=C\c2c(O)ccc3ccccc23)nc1C,0,-
O=C(Nc1ccccc1N1CCCC1)c1cc(Cl)ccc1Cl,-5.7,0
Cc1ccc(S(=O)(=O)NC2c3cccc4cccc(c34)C2Sc2n[nH]c(N)n2)cc1 (configuration not stated),0,-
CN(C)S(=O)(=O)c1ccc(Cl)c(C(=O)NC2=NCCS2)c1,0,0
CCOc1ccc(C(=O)OCC(=O)N2CCCC2)cc1,0,0
O=C(NCC1COc2ccccc2O1)c1cccs1 (configuration not stated),0,-
Cc1cccc(-c2noc(CN(C(=O)C34CC5CC(CC(C5)C3)C4)C(C)C)n2)c1,-5.7,0
O=C(CSc1nnc(-c2cccs2)n1Cc1ccccc1)NCc1ccc2c(c1)OCO2,0,-
O=C(Nc1ccc(F)cc1)Nc1ccccc1N1CCCCC1,0,0
CCOC(=O)c1c(NC(=S)NC)sc2c1CC(C)(C)SC2,0,11
N#Cc1ccccc1N=C1CCCN1Cc1ccccc1,0,-
FC(F)(F)c1ccc(C2NCCc3sccc32)cc1 (configuration not stated),0,-
O=C(Cn1cnc([N+](=O)[O-])c1)NC1CCCC1,0,0
O=C(NCc1ccccc1)c1nccnc1CO,0,-
Cc1cccc(OCc2nnc(SCC(=O)N3CCCC3)o2)c1,0,-
COc1ccc(C(=O)Nc2ccc(O)c3ccccc23)cc1OC,0,0
O=[N+]([O-])c1cc(Cl)ccc1N1CCCCC1,0,0
O=S(=O)(c1ccccc1)N1CCN=C1SCc1c(F)cccc1Cl,-6.3,0
SMILES,KCNQ2 block,KCNQ2 pot
CC(C)n1c2ccccc2c2cc([N+](=O)[O-])ccc21,0,0
Cc1ccc(C)c(S(=O)(=O)N2CCN(C(C)C(=O)Nc3ccccc3-c3ccccc3)CC2)c1 (configuration not stated),-5.8,0
CC(C)OC(=O)C(C)(C)Oc1ccc(C(=O)c2ccc(Cl)cc2)cc1,-8.1,0
CC(=O)N1c2ccc(S(=O)(=O)NCC3CCC(C(=O)NC4CCCCC4C)CC3)cc2CC1C (configuration not stated),0,-
C/C(=N\NC(=O)C(=O)Nc1c(C)n(C)n(-c2ccccc2)c1=O)c1ccncc1,0,0
O=C(NC(Cc1ccccc1)c1ccc2c(c1)OCCCO2)c1ccccc1F (configuration not stated),0,-
C=CCc1cccc(/C=N/NC(=O)c2ccccc2Br)c1O,0,9.59
CCCCN(S(=O)(=O)c1ccccc1)S(=O)(=O)c1ccccc1,-6,0
C=CCn1c(Cc2csc(N)n2)nnc1SCC(=O)Nc1ccccc1C(F)(F)F,0,0
CCc1cc2c(C)cc(=O)oc2cc1OC(=O)C1CCCN1C(=O)OC(C)(C)C (configuration not stated),-5.97,0
CCN(CC(=O)Nc1ccc(S(=O)(=O)N2CCCCC2)cc1)Cc1ccccc1,0,-
CC(C)C(CCNC(=O)CN1C(=O)c2ccccc2C1=O)c1ccco1 (configuration not stated),0,-
COC(=O)C1=C(C)N(Cc2ccccc2)C(=O)N[C@H]1c1ccccc1,0,-
CC(C)C(=O)Nc1nc2c(c(=O)[nH]1)CCCC2,0,0
CN1CCC(NC(=O)c2cc(-c3cccc(Br)c3)nc3ccccc23)CC1,0,-
COc1ccc(C(=O)N/C(=C\c2ccccc2)C(=O)Nc2ccc(C(=O)O)cc2)cc1,0,0
COc1ccc(NC(=O)N(Cc2cccnc2)Cc2ccccc2Cl)c(OC)c1,-5.8,0
CC1(C)OC2OC(C(=O)N/N=C/c3ccccc3F)C3OC(C)(C)OC3C2O1 (configuration not stated),0,0
CC(C)(CNC(=O)CO/N=C1/C=C2CCC3C(C(O)C[C@@]4(C)C3CC[C@]4(O)C(=O)CO)[C@@]2(C)CC1)C(O)C(=O)O (some centres not stated),0,-
Cc1ccc(NC(=O)C(=O)NNC(=O)c2ccccc2C)cc1Cl,0,12
CSc1nnc(NC(=O)c2ccc(S(=O)(=O)N(C)C)cc2)s1,0,-
N#Cc1c(C(F)(F)F)cc(-c2ccc(Cl)c(Cl)c2)nc1SCCN1CCOCC1,0,0
CCOC(=O)c1c(C)n(C)c2ccc(OC(=O)c3ccc(N4C(=O)CCC4=O)cc3)cc12,0,0
COCCNC(=O)C1CCC(CNS(=O)(=O)c2ccccc2)CC1 (configuration not stated),0,-
COc1ncnc2c1sc1nc(-c3ccccc3)c3c(c12)CCCC3,0,0
